According to PubChem BioAssay AID463173 (ICCB-Longwood Screening Facility, Harvard Medical School, 2010):
Hit rate of the full screen: of about 52,000 compounds, about 4,300 (8.3%) were called active. Shown is part of a subset that was picked to be rich in actives. Values without a mark were called inactive. Rule as the data show it: active = survival mostly below about 52% (no sharp cut-off); inactive = mostly above about 56%.

What follows are compounds tested on DeltatarO mutant (assay: S. aureus survival, RN4220 and DeltatarO strains – OD600, teichoic acid synthesis inhibitors, primary screen (AID 463173)). Conditions: S. aureus RN4220 wild type/DeltatarO growth, OD600, 18 h, stronger effect = lower value, screened at 18.75 µg/mL (by protocol).
`CCCCNC(=O)CN1CCN(c2ncc(NC(=O)c3ccc(Cl)cc3)cc2C(=O)O)CC1` was tested, and the survival was 94%.
With `CCN(CC)C(=O)c1c(NC(=O)c2cccc(C)c2)sc2c1CCC(C)C2` (stereo not drawn) the survival was -1% (active).
`Cc1cc(C(=O)Nc2cccc(C(F)(F)F)c2)c2c(C)nn(-c3cccc(F)c3)c2n1` was tested, and the survival was 17% (active).
In the case of `CCN(CC)C(=O)C1=CC(c2ccc3c(c2)OCO3)=NS(=O)(=O)N1C`, the survival is reported as 86%.
Work on `COc1ccc(CNC(=O)c2cc(-c3cccc(Cl)c3)on2)cc1` yielded a survival of 49%.
Compound `CC(=O)N1c2ccccc2C(=O)C1N1CCN(c2ccc(F)cc2)CC1` (stereo not drawn) has a survival of 94%.
In the case of `Cc1[nH]c2ccc(CNS(=O)(=O)c3ccc(S(=O)(=O)N4CCOCC4)cc3)cc2c1C`, the survival is reported as 91%.
With `CC(=O)Nc1ccc(NC(=O)c2nc(S(=O)(=O)Cc3ccc(F)cc3)ncc2Cl)cc1` the survival was 32% (active).
`O=C(c1ccc2c(c1)OCCO2)C1CCCCC1` was tested, and the survival was 83%.
`Cc1cccn2c(Nc3ccccc3)c(-c3ccc(N4CCOCC4)cc3)nc12` was tested, and the survival was 113%.
`CCOc1ccc(CCNC(=O)c2cn(-c3ccc(OC)cc3)c(=O)c3ccccc23)cc1OCC` showed a survival of 111%.
`Cc1c(C(=O)N(Cc2ccc(N(C)C)cc2)CC2CCCO2)oc2ccc(Br)cc12` (stereo not drawn) was tested, and the survival was 58%.
With `Cc1ccc(OC(=O)c2cc(-c3ccc(Cl)cc3)on2)c(C)c1` the survival was 92%.
Work on `COc1ccc(-c2noc(N3CCC(C(=O)N4CCN(c5ccccc5OC)CC4)CC3)n2)cc1` yielded a survival of 61%.
With `CC(=O)c1cccc(NC(=O)c2nc(-c3ccccc3)n(-c3ccccc3)n2)c1` the survival was 56%.
With `COc1cc2ccccc2cc1C(=O)Nc1cccc(-c2nc3cc(C)ccc3o2)c1C` the survival was 55%.
In the case of `CC(=O)N(Cc1cccnc1)c1nc2ccc(F)cc2s1`, the survival is reported as 81%.
For `COc1cccc(N2CCN(C(=O)c3nn(C)c4c3CSc3ccc(C)cc3-4)CC2)c1`, the survival was 117%.
`N#Cc1cc(C#N)c(SCC(N)=O)nc1N` gave a survival of 72%.
Work on `Cn1cnc(S(=O)(=O)N2CCC(C(=O)Nc3ccc(C#N)cc3)CC2)c1` yielded a survival of 107%.
Compound `COc1ccccc1CNC(=O)C1CCN(c2nnc(C)c3c(C)n(-c4ccccc4)nc23)CC1` has a survival of 104%.
For `CC1=C(C(=O)Nc2ccc(C)cc2C)C(c2sccc2C)n2ncnc2N1` (stereo not drawn), the survival was 68%.
For `COc1ccc(-c2nc3scc(CCNS(=O)(=O)c4ccc(C)cc4)n3n2)cc1`, the survival was 70%.
`CCOc1ccc(-n2c(SCC(=O)Nc3cccc(Cl)c3)nc3c(oc4ccccc43)c2=O)cc1` was tested, and the survival was 58%.
With `COC(=O)c1ccc(Cn2c(SCc3ccccc3)nc3ccncc32)cc1` the survival was 45% (active).
Work on `Cc1ccc(CNC(=O)CCCc2nnc3n(CC(C)C)c(=O)c4sccc4n23)cc1` yielded a survival of 101%.
With `COC(=O)c1c(C)sc(-c2c(-c3ccc4c(c3)OCCO4)[nH]c3c2c(=O)[nH]c(=O)n3C)c1O` the survival was 37% (active).
`Cc1cccc(NC(=O)Cn2cc(C(=O)C3CCCCC3)c3ccccc32)c1C` showed a survival of 63%.
With `CCOc1ccc(NC(=O)C2CCN(C(=O)N3CC(C)Oc4ccc(Cl)cc43)CC2)cc1` (stereo not drawn) the survival was 100%.
Work on `COc1cccc(CN(C(=O)c2oc3ccccc3c2C)C2CCS(=O)(=O)C2)c1` (stereo not drawn) yielded a survival of 69%.
`COc1cccc(-c2cn3c(n2)sc2cc(C(=O)NCCCc4ccccc4)ccc23)c1` showed a survival of 54%.
`COc1ccc(N(C(=O)c2ccc(Cl)cc2)S(=O)(=O)c2ccc(C)cc2)cc1` showed a survival of 68%.
In the case of `Cc1cccc(Cn2c(SCc3ccc(C(=O)NC4CCCC4)cc3)nc3ccncc32)c1`, the survival is reported as 54% (active).
With `COc1ccccc1C(=O)Nc1nnc(S(=O)(=O)N2CCCCC2)s1` the survival was 69%.
With `Cc1cn(C)c(CC(=O)NCc2cccc(Cl)c2)c1C(=O)O` the survival was 20% (active).
With `CCOc1cc(-c2ccc(OC(=O)c3ccccc3Cl)c(OC)c2)cc(=O)c2c(C)oc(C)c12` the survival was 69%.
For `O=C(CCCc1nc(-c2ccccc2)no1)Nc1cc(C(F)(F)F)cc(C(F)(F)F)c1`, the survival was 19% (active).
In the case of `Cc1ccccc1C(=O)Nc1nnc(S(=O)(=O)N2CCc3ccccc32)s1`, the survival is reported as 95%.
`COc1ccc(S(=O)(=O)NCCSc2nnnn2-c2ccccc2)cc1OC` was tested, and the survival was 127%.
`O=C(NCc1ccccc1)c1ccc2c(c1)CCN2S(=O)(=O)c1ccccc1` was tested, and the survival was 36% (active).
In the case of `CCc1ccc(-n2c(=O)c3c(C)c(C(=O)N(C)C)sc3n(Cc3cccc(C)c3)c2=O)cc1`, the survival is reported as 99%.
Compound `O=C(Cn1nc(C(F)(F)F)c2c1CCC2)Nc1ccc(Cl)cc1` has a survival of 54%.
With `O=C(Nc1nc2n(n1)C(c1ccc(F)cc1)C=C(c1ccccc1)N2)c1ccco1` (stereo not drawn) the survival was 41% (active).
With `Cc1ccc(CNC(=O)CSc2ccc(-c3sc(-c4ccccc4)nc3C)nn2)cc1` the survival was 93%.
With `CCCOc1ccc(C2C(=O)N(C3CCCCCC3)CC(=O)N2CCC2=CCCCC2)cc1OC` (stereo not drawn) the survival was 119%.
`CCN1CCN(CCCNC(=O)Cn2nc(C)n3c(cc4cc(C)ccc43)c2=O)CC1` was tested, and the survival was 98%.
`C/C=N/NC(=O)CSc1nc2ccccc2s1` gave a survival of 96%.
`Cc1ccc(C(=O)Nc2c(C)nc3ccccn3c2=O)cc1C` showed a survival of 69%.
`CCC(=O)c1cc2c(cc1NC(=O)c1ccccc1F)OCCO2` was tested, and the survival was 68%.
For `CCOc1ccc(-n2c(SCC(=O)NC3CCCCC3)nc3c([nH]c4ccccc43)c2=O)cc1`, the survival was 92%.
`Cc1ccc2onc(CC(=O)N(C)c3ccccc3)c2c1` gave a survival of 52%.
`CCn1ccc2c(OCC(=O)Nc3ccc(C(C)=O)cc3)cccc2c1=O` gave a survival of 66%.
In the case of `CCOC(=O)c1[nH]c2ccccc2c1NC(=O)c1ccc(OC)c(OC)c1`, the survival is reported as 131%.
